The source of these data is PubChem BioAssay (NCI).

Several values for one entry are separate records, joined by “and”; a condition that tells them apart may be missing. Equal values may be shown once. Compounds without any hit were thinned out: in the full panel of roughly 83,000, 20% have a hit.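 Single-dose data. Exposure time 48 hours. Values below 10 considered active.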 Activity calls are given as the source filed them.

What all share (experiment): NCI-60 one-dose screen, 48 h (100 = growth as untreated, 0 = no growth, -100 = all killed)
Common to all, as to details: 10 µM unless noted

The subject of test [1] is SR leukemia.
Test [2] concerns RPMI-8226 leukemia.
Test [3] concerns OVCAR-8 ovarian.
For test [4], the system named is OVCAR-5 ovarian.
For test [5], the system named is SK-OV-3 ovarian.
Test [6] deals with IGROV1 ovarian.
The subject of test [7] is OVCAR-3 ovarian.
The test system of test [8] is HS 578T breast.
For test [9], the system named is NCI/ADR-RES ovarian.
The subject of test [10] is T-47D breast.
For test [11], the system named is BT-549 breast.
The test system of test [12] is MDA-MB-435 melanoma.
Test [13] concerns SW-620 colon.
The subject of test [14] is MCF7 breast.
Test [15] concerns HCT-116 colon.
Test [16] has as its system HCC-2998 colon.
Test [17] concerns KM12 colon.
Test [18] deals with OVCAR-4 ovarian.

For `CCC(O)c1ccccc1` (stereo not drawn), the growth was 100% (inactive) and 94.1% (inactive) in test [1]; 192% (inactive) in test [2]; 101% (inactive) and 96.1% (inactive) in test [3]; 106% (inactive) and 108% (inactive) in test [4]; 121% (inactive) and 105% (inactive) in [5]; 109% (inactive) and 108% (inactive) in test [6]. The growth in test [7] was 112% (inactive) and 109% (inactive); in test [8], 81.8% (inactive) and 93.6% (inactive); in test [9] it was 112% (inactive) and 118% (inactive); in [10] it was 106% (inactive) and 102% (inactive); in test [11], 133% (inactive); in [12], 89.8% (inactive) and 107% (inactive). The growth is 109% (inactive) and 104% (inactive) in test [13]; 103% (inactive) and 95.6% (inactive) in test [14]; 86.7% (inactive) and 108% (inactive) in test [15]; -87.7% (active) in [16]; 116% (inactive) and 108% (inactive) in test [17].
With `Clc1ccc(NC(Nc2ccc(Cl)cc2)C(Cl)(Cl)Cl)cc1`, the growth is 99.4% (inactive) in test [1]; 95.9% (inactive) in [2]; 93.6% (inactive) and 107% (inactive) in [3]; 79.9% (inactive) and 100% (inactive) in test [4]; 100% (inactive) and 98% (inactive) in test [5]; 75.3% (inactive) and 103% (inactive) in test [6]. Besides, the growth in test [7] is 89% (inactive) and 102% (inactive); in test [8], 109% (inactive); in test [9] it was 61.5% (inactive) and 99.4% (inactive); in test [10] it was 67.7% (inactive) and 82.8% (inactive); in [11] it was 69.3% (inactive) and 85.8% (inactive); in test [12], 62.9% (inactive) and 97.7% (inactive). Further, the growth was 69% (inactive) and 98% (inactive) in [13]; 88.9% (inactive) and 92.1% (inactive) in test [14]; 61.9% (inactive) and 85.4% (inactive) in test [15]; 80.6% (inactive) and 92.4% (inactive) in test [16]; 48.6% (inactive) and 84.9% (inactive) in [17].
Regarding `Nc1ccccc1Nc1ccccc1`, the growth in [1] was 68.2% (inactive) and 72.1% (inactive); in test [2] it was 42.3% (inactive) and 29.1% (inactive); in test [3] it was 95.7% (inactive) and 92.3% (inactive); in test [4], 129% (inactive) and 115% (inactive); in test [5], 114% (inactive) and 106% (inactive); in [6], 100% (inactive) and 109% (inactive). Besides, the growth was 79.8% (inactive) and 57% (inactive) in [7]; 89.1% (inactive) and 102% (inactive) in test [8]; 88% (inactive) and 84.7% (inactive) in test [9]; 88.1% (inactive) and 83.5% (inactive) in test [10]; 70.9% (inactive) and 58.4% (inactive) in test [11]; 106% (inactive) and 112% (inactive) in test [13]. Also, the growth was 93.8% (inactive) and 91.8% (inactive) in test [14]; 86.6% (inactive) and 88.8% (inactive) in test [15]; 98.7% (inactive) and 96.4% (inactive) in [16]; 85.8% (inactive) and 79.6% (inactive) in test [17].
`O=C(Nc1cccc(Cl)c1)c1cc2ccccc2cc1O`: the growth was 23.4% (inactive) and 3.87% (active) in test [1]; -19.4% (active) and -4.12% (active) in test [2]; 11.2% (inactive) and 8.75% (active) in test [3]; 97.2% (inactive) and 56.4% (inactive) in test [4]; 29.7% (inactive) and 10.1% (inactive) in [18]; -11.7% (active) in [5]. Besides, the growth in test [7] is 18.5% (inactive) and 14.7% (inactive); in [8], 17.5% (inactive) and 21.8% (inactive); in test [9], 4.12% (active) and 9.44% (active); in [10] it was 15.5% (inactive) and 2.04% (active); in [11], 6.65% (active) and 0.941% (active); in [13], 13.1% (inactive) and 13.9% (inactive). Besides, the growth in test [14] was 35.5% (inactive) and 16.9% (inactive); in test [15], 18.9% (inactive) and 6.81% (active); in [16], 27.4% (inactive); in test [17] it was 15.4% (inactive) and 11.8% (inactive).
Consider `O=Nc1ccc(O)cc1`, for which the growth in test [1] was 79.4% (inactive) and 74.3% (inactive); in test [2], 97.6% (inactive) and 103% (inactive); in [3], 106% (inactive) and 92.4% (inactive); in test [18], 108% (inactive) and 106% (inactive); in [5], 108% (inactive) and 107% (inactive); in [6], 91.7% (inactive) and 82% (inactive). In addition, the growth in test [7] is 89.2% (inactive) and 97.7% (inactive); in test [8], 104% (inactive) and 96.6% (inactive); in [9] it was 89.3% (inactive) and 84.6% (inactive); in test [10], 87.5% (inactive) and 85.2% (inactive); in test [11], 83% (inactive); in test [12], 104% (inactive) and 108% (inactive). Further, the growth is 86.1% (inactive) and 94.1% (inactive) in test [13]; 84.6% (inactive) and 93.4% (inactive) in [14]; 103% (inactive) and 78.3% (inactive) in test [15]; 101% (inactive) and 104% (inactive) in test [16]; 101% (inactive) and 94.7% (inactive) in [17].
